HT1080NT lethal – kills 2HG-producing HT-1080-NT fibrosarcoma cells | HT-1080-NT fibrosarcoma viability, CellTiter-Glo ATP luminescence, 48 h | Potency, µM (doses to about 46.1 µM), inactives show at the highest dose activity, negative = less viability, most hits filed as cytotoxic | actives 1.6% (n = 360,000);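 note: NT is the 2HG producing partner of a matched IDH1 knockdown line; potency is the fitted concentration of half-maximal effect; 0% = DMSO-treated cells and -100% = media-only wells without cells; nearly all actives have a fitted effect of over 55% in size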
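HT-1080-NT; 750 cells/well; 5% FBS RPMI; 48 h compound, 37 degrees C; CellTiter-Glo luminescence; curve fitting and curve-class assignment.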
HT1080 IDH1KD tx – toxicity to HT-1080 IDH1 knockdown cells (counter line). HT-1080 IDH1 knockdown viability, ATP luminescence, 48 h. actives 2% (n = 360,000). Potency, µM (top dose mostly 46.1 µM), for the others: at the top dose activity, negative = toxicity, most hits filed as cytotoxic;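 note: potency is the fitted concentration of half-maximal effect; 0% = DMSO wells and -100% = cell-free medium wells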
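In this qHTS, HT-1080 cells depleted of IDH1 are exposed for 48 h at 37 °C to compound titrations. Toxicity is scored from CellTiter-Glo luminescence, with DMSO as full viability and medium alone as none.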
DT40 TDP1 CPT – growth inhibition of DT40 Tdp1-/-;hTDP1 cells with camptothecin (screen for TDP1 inhibitors); AID 686979; Potency, µM (doses to about 46.2 µM), for inactives: top-dose activity change, negative = growth inhibition, usual class: inhibitors; chicken DT40 Tdp1-/-;hTDP1 cells + 20 nM CPT, ATP luminescence, 48 h; actives 12% (n = 420,000); note: potency is the fitted concentration of half-maximal effect; nearly all actives have a fitted effect of over 55% in size
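Chicken DT40 Tdp1-/- cells stably complemented with human TDP1 were seeded at 400 cells/well in medium containing 20 nM camptothecin, exposed to pin-transferred compounds, and grown at 37 °C for at least 48 hr. Viability was read as ATP luminescence.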
DT40 TDP1 no CPT – qHTS for Inhibitors of human tyrosyl-DNA phosphodiesterase 1 (TDP1): qHTS in cells in absence of CPT; DT40 Tdp1-/- hTDP1 cells, no CPT, ATP luminescence, 48 h; Potency, µM (highest dose often 46.2 µM), for the others: top-dose activity change, negative = growth inhibition, usual class: inhibitors; actives 15% (n = 420,000); AID 686978, 2013; note: potency is the fitted concentration of half-maximal effect; nearly all actives have a fitted effect of over 55% in size
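Readout: luminescence from CellTiter-Glo after 30 min in the dark at RT. Cells: DT40 Tdp1-/- with stable hTDP1, 400/well. Exposure: compounds alone, ≥48 hr, 37 °C.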
IL-1B inflam inh – blocks inflammasome-driven IL-1 beta release; THP-1 LPS/ATP IL-1B secretion, AlphaLISA, 16 h; active compounds read low; activity change, % at 57.5 µM; actives 4.7% (n = 360,000); AID 743279; in the data active = activity change below about -50%; inconclusive = mostly about -30% to -49%
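THP-1 cells pretreated 1 hr with compounds (up to 57.5 uM final), then stimulated with LPS (250 ng/mL final) plus ATP (1.25 mM final); secreted IL-1B measured by AlphaLISA after 16 hr, decreased signal indicating inhibition.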
The depositor's hits bear a star; i = inactive; ? = inconclusive; . = not tested or not shown; [ ] = remark or other dose. A selection: hits, their analogues and other compounds. The true share with any hit is near 19%. Unless noted, calls come from the whole dose curve; as a rule, active = well fitted curve in the direction sought with a large enough effect; inconclusive = small, poorly fitted or top-dose-only effect, or another doubt; inactive = no such curve, though single readings can be large; an effect the other way counts as inactive or inconclusive. Unless noted, % is set by controls: 0 for no effect and ±100 for the full control effect.

SMILES | HT1080NT lethal | HT1080 IDH1KD tx | DT40 TDP1 CPT | DT40 TDP1 no CPT | IL-1B inflam inh
CCN1CCCc2cc(CN(CCN3CCOCC3)C(=S)Nc3cccc(OC)c3)ccc21 | 1% | -7% | ? | 21µM* | -2
Cn1cc(SCC(=O)Nc2ccc3c(c2)OCCO3)c2ccccc21 | -2% | -1% | -30% | -23% | 10
CCc1cc(CNC(=O)C2CCC(=O)N(Cc3ccccc3F)C2)on1 (stereo not given) | 9% | 7% | -12% | 6% | 12
COc1ccc(N2C(=O)CS(=O)(=O)C23C(=O)N(Cc2ccc(F)cc2)c2ccc(C)cc23)cc1 (stereo not given) | . | . | ? | 15µM* | .
CC(C)C(=O)NC(c1ccc([N+](=O)[O-])cc1)c1c(O)ccc2ccccc12 (stereo not given) | ? | ? | 18µM* | ? | -88*
COC(=O)[C@]12CCCCC=C1N(Cc1ccc(Cl)cc1Cl)C(=O)[C@H](CC(=O)N1CCSCC1)C2 | -14% | -24% | ? | 16µM* | 0
O=C(Cc1ccc([N+](=O)[O-])cc1)N1CCN(c2ccc([N+](=O)[O-])cc2)CC1 | -4% | -13% | 18µM* | 7.3µM* | -14
O=C(/C=N/O)Nc1ccc2sc3ccccc3c2c1 | ? | ? | 6% | ? | -100*
CCC(Oc1ccccc1)C(=O)Nc1cc(-c2cccc(C)c2)nn1-c1ccccc1 (stereo not given) | . | . | -25% | -7% | .
CN(c1cccc(NC(=O)CCSc2ccccc2)c1)S(C)(=O)=O | 0% | 17% | -22% | -27% | 24
Cc1nc(N2CCN(c3ccccn3)CC2)c2c(C)c(C(=O)Nc3ccc(F)cc3F)sc2n1 | 5% | 2% | 16µM* | 13µM* | -21
CCN(CC)S(=O)(=O)c1ccc(NC(=O)C(OC)c2ccccc2)cc1 (stereo not given) | -7% | 2% | -9% | -20% | 6
Cc1ncoc1C(=O)Nc1ccc(Oc2ccccc2)cc1 | -7% | -27% | -21% | -8% | 21
N=c1c2c(n(Cc3ccc(Br)cc3)c3c1CCC3)CCCC2 | 21µM* | 18µM* | 0.92µM* | 0.52µM* | -81*
COc1ccccc1/C=C/C(=O)OCC(=O)N1CCc2ccccc21 | 1%[9.24 µM] | 8% | 7% | 3% | -3
COc1ccc(CCn2c(C)cc(C(=O)CSc3nc(N)cc(=O)[nH]3)c2C)cc1 | ? | -24% | 12µM* | 12µM* | -17
COc1ccc(S(=O)(=O)c2c(SC)nn(CC(=O)Nc3cccc(C)c3C)c2N)cc1 | . | . | -17% | ? | .
O=C(NCc1ccccc1)C(c1ccco1)N(C(=O)c1ccccn1)c1ccccc1 (stereo not given) | 10% | 16% | 10% | -6% | 16
O=C(Oc1ccc(Cl)cc1)c1ccc2nccnc2c1 | 15% | 11% | 4% | -15% | -4
COc1ccc(-c2c(C)sc(NC(=O)c3ccnn3C)c2C#N)cc1 | 13µM* | 21µM* | -11% | ? | 10
CCN(CC)c1ccc(/C=N/N2C(=O)c3ccccc3C2=O)c(O)c1 | 12% | 30% | -14% | -21% | 7
CCN1C=C(C(=O)c2ccccc2)C(=O)CC1 | 4% | 2% | -36% | 4% | -13
COCCn1c(SCC(=O)Nc2ccc(F)cc2F)nc2c([nH]c3ccccc32)c1=O | -5% | 6% | 3% | -6% | i
Cn1c(=O)n(C)c2cc(N3CCOCC3)c(NC(=O)c3ccc(F)cc3)cc21 | 18% | 12% | -28% | -1% | 24
Cn1c(Cc2cccs2)nnc1SCC(=O)Nc1ccc(C(N)=O)cc1 | 1% | 1% | 5% | 2% | 1
CC(=O)c1cc2c(cc1NS(=O)(=O)c1ccc(C)cc1)OCCO2 | ? | 16µM* | 23µM* | 21µM* | 7
Cn1c(-c2ccccc2)cnc1SCC(=O)N1CCCc2ccccc21 | 15% | 5% | ? | ? | ?
N#C/C(=C1\SCC(c2ccccc2Cl)S1)n1ccnc1 (stereo not given) | . | . | ? | 24µM* | .
